The text below walks through data of PubChem BioAssay.

Assay [1] in a line: binders of probe aFSTL3 on microarray, primary screen, stem cell growth factor project, biochemical, small-molecule microarray, fluorescence 635/667 (AID 1064).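 Further: measures binding of the biotinylated anti-FSTL3 antibody to printed compounds.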 The conditions noted are these: higher = more signal.
The nature of assay [2]: binders from COS7 lysate, DM2A8 probe, primary screen, torsin A project, cell lysate, small-molecule microarray, fluorescence 635/667 (AID 1065). The conditions noted are these: higher = more signal, COS7 lysate expressing mutant human TOR1A.
A short description of assay [3]: binders of probe aFGF2 on microarray, primary screen, stem cell growth factor project, biochemical, small-molecule microarray, fluorescence 635/667 (AID 1067).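 Further: measures binding of biotinylated aFGF2 protein to printed compounds on slides; z-score merges feature fluorescence and signal-to-noise across triplicate slides.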 To be noted: higher = more signal.
Assay [4] in a line: binders of probe aFGF10 on microarray, primary screen, stem cell growth factor project, biochemical, small-molecule microarray, fluorescence 635/667 (AID 1071).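 Further: score merges 667 nm spot intensity and signal to noise from triplicate slides.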 To be noted: higher = more signal.
Assay [5] addresses Neurogenic locus notch homolog protein 2 (Homo sapiens) (UniProt Q04721). The assay is described as follows: Notch2 binders on small-molecule microarrays, primary screen, biochemical, small-molecule microarray, 635 nm fluorescence, stem cell growth factors (AID 1073). The conditions noted are these: Notch2 binding, higher = more signal.
Assay [6] has as its target Pro-neuregulin-1, membrane-bound isoform (Homo sapiens) (UniProt Q02297). The assay is described as follows: NRG1 binders on small-molecule microarrays, primary screen, psychiatric disease protein project, biochemical, small-molecule microarray, fluorescence 635/667 (AID 1075).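 Further: score combines 667 nm spot fluorescence with signal to noise.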 The conditions noted are these: NRG1 binding, 635 nm fluorescence, higher = more signal.
Assay [7] concerns Neuregulin-1 EGF-like domain. The assay can be described thus: binders of neuregulin-1 EGF-like domain, primary screen, biochemical, small-molecule microarray, 635 nm fluorescence (AID 1081).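 Further: binding of the protein to compounds printed on small-molecule microarray slides.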 To be noted: small-molecule microarray binding, higher = more signal.
Assay [8] is described as follows: FRG1 promoter luciferase signal modulators, primary screen, FRG1 inhibition for FSHD, cell-based, C2C12 myotubes, firefly/Renilla luciferase, luminescence (AID 1084). To be noted: higher = more signal, called active from +8 up or from −8 down.
The nature of assay [9]: binders of probe aFST on microarray, primary screen, stem cell growth factor project, biochemical, small-molecule microarray, fluorescence 635/667 (AID 1086).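 Further: score merges 667 nm fluorescence with signal-to-noise of each printed compound spot.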 To be noted: higher = more signal.
The nature of assay [10]: binders of probe aHhip on microarray, primary screen, stem cell growth factor project, biochemical, small-molecule microarray, fluorescence 635/667 (AID 1087).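 Further: score merges spot fluorescence at 667nm with spot signal to noise ratio.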 The conditions noted are these: higher = more signal.

Active and inactive are the calls of the source.

Chain of Pro-neuregulin-1, membrane-bound isoform (Homo sapiens) (Q02297 whole entry, looked up, the tested form may be a part, canonical isoform): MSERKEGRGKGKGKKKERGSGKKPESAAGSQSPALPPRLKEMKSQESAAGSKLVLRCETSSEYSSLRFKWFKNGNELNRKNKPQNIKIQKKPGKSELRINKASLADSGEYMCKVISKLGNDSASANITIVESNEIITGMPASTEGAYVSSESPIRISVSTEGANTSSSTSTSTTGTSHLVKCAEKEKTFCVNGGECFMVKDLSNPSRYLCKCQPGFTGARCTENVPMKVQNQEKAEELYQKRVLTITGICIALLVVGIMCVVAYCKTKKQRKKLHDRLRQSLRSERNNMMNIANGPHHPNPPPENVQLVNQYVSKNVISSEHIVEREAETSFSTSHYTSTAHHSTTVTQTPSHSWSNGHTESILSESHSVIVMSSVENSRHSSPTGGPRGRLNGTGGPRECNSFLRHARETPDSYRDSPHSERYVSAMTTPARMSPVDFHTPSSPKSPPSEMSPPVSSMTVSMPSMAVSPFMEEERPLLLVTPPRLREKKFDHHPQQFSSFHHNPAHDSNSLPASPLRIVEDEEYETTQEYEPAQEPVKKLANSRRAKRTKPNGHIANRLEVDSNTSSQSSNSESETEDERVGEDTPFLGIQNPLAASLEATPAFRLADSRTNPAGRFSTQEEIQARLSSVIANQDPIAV
Chain of Neurogenic locus notch homolog protein 2 (Homo sapiens) (Q04721 whole entry, looked up, canonical isoform): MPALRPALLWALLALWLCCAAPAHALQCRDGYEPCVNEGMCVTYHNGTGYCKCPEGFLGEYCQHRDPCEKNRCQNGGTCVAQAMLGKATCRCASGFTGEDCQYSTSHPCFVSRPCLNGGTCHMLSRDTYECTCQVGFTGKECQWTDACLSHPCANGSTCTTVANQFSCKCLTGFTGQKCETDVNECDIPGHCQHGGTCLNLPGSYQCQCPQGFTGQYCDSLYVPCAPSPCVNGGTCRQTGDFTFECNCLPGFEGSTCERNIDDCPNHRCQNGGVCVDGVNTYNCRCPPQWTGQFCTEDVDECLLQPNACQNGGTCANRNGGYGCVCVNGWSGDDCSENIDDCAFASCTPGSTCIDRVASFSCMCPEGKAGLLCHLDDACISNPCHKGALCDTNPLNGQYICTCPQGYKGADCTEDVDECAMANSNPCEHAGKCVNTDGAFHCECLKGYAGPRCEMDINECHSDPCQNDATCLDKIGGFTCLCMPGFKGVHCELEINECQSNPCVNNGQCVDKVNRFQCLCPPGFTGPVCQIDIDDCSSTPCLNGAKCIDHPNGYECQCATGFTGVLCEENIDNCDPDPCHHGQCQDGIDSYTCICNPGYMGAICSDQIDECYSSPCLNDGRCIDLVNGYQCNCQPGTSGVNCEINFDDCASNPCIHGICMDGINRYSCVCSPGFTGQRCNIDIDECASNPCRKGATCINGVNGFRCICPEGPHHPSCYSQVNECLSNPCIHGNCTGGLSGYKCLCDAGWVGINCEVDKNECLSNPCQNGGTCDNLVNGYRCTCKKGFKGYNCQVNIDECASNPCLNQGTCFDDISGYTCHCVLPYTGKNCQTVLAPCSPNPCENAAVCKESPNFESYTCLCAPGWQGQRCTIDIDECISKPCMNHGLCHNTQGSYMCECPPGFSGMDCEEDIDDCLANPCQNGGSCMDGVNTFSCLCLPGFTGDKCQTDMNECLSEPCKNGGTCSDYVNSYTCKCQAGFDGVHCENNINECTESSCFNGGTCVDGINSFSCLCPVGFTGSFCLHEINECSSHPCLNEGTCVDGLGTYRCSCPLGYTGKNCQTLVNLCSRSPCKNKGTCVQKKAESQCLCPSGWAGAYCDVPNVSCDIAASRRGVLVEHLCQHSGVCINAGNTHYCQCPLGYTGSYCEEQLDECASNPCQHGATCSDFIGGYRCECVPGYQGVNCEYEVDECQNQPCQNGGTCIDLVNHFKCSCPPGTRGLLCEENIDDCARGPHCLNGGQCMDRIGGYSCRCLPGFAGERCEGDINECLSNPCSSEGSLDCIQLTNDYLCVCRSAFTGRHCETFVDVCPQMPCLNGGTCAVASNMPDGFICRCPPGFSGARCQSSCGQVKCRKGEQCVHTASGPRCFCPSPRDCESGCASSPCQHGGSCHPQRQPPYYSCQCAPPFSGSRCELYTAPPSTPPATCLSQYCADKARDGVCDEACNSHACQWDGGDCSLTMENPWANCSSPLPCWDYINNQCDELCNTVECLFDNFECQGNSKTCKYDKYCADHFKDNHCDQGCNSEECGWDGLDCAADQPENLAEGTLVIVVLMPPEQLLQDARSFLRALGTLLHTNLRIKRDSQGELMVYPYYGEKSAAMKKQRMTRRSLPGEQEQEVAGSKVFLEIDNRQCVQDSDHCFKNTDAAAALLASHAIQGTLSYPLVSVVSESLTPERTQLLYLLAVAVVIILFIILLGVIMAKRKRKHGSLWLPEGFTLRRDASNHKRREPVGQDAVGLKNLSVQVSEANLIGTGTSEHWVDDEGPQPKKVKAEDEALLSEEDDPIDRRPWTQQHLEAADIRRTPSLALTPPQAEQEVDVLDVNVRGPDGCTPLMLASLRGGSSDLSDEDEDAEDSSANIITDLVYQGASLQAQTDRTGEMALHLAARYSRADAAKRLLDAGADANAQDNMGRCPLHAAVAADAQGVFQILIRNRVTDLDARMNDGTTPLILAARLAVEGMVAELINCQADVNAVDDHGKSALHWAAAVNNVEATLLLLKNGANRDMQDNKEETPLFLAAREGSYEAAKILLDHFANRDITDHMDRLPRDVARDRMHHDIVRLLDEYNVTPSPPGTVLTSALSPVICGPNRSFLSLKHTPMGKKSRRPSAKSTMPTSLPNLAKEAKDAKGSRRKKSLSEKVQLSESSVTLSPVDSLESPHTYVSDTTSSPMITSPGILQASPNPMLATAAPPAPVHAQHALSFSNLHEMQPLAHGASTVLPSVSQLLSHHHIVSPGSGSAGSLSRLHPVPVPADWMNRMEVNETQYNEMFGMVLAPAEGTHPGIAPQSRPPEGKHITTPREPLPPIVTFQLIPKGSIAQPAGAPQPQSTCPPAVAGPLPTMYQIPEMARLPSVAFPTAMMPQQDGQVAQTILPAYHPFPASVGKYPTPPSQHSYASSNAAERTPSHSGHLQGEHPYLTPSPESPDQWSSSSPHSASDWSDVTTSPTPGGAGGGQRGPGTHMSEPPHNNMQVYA

For `CC(=O)n1cc(C(O)C2C=CC3C(=O)N(c4ccccc4)C(=O)C3N2Nc2ccccc2)c2ccccc21` (stereo not given), the composite z-score came out at 1.87 in assay [1]; 0.489 in assay [2]; 0.447 in assay [3]; 0.893 in assay [4]; 1.52 in assay [5]; 0.837 in assay [6]. Further, the composite z-score in assay [7] was 1.11; in [9] it was 1.1; in assay [10] it was -0.0702. In addition, in [8], the z-score was 0.621 (inactive).
As for `CC(C)OC(=O)CC(=O)CC(O)c1cccc(C#N)c1` (stereo not given), the composite z-score in assay [1] was 0.424; in [2], 0.995; in assay [3] it was -0.0103; in [4] it was 0.535; in assay [5], 1.43; in [6] it was 0.311. For the same molecule, the composite z-score in assay [7] was 0.936; in [9], 0.494; in [10], -0.452. Besides, in assay [8], the z-score is -0.326 (inactive).
For `C[N+](C)(C)CCCC[C@@H]1NC(=O)[C@@H]2C[C@H](C(=O)O)[C@H](c3ccc(O)cc3)N2C1=O`, the composite z-score in assay [1] was 1.26; in assay [2] it was -0.752; in [3] it was -0.119; in assay [4], -0.695; in assay [5] it was -1.77; in assay [6] it was -0.0673. For the same molecule, the values for the composite z-score in [7], in assay [9] and in [10] were -0.118, -0.639 and -0.137, respectively. The z-score in assay [8] is 0.0902 (inactive).
As for `O=C(N1CCCCC1)[C@@]1(Cc2ccccc2)COC(c2ccc(OCCCO)cc2)=N1`, the composite z-score turned out to be 0.771 in assay [1]; 0.81 in [2]; 0.0661 in assay [3]; 1.1 in assay [4]; 1.33 in [5]; 1.91 in assay [6]. The results for the composite z-score in assay [7], in assay [9] and in assay [10] were 1.25, 0.53 and 0.347, respectively. Moreover, the z-score in [8] was -2.97 (inactive).
In the case of `[N-]=[N+]=NCc1ccccc1C[C@@]1(C(=O)N2CCCCC2)N=C(c2ccc(OCCCO)cc2)O[C@@H]1c1ccccc1N=[N+]=[N-]`, the composite z-score in assay [1] was 0.167; in [2] it was 0.101; in assay [3] it was -0.204; in assay [4], 0.229; in assay [5], 1.49; in [6], 1.38. The values for the composite z-score in [7], in assay [9] and in assay [10] were 1.05, 0.227 and 0.0505, respectively. Besides, the z-score in assay [8] is -3 (inactive).
On to `COC(=O)[C@H](Cc1ccccc1)N1CC(/C=C/C2CC2)=C[C@@H]1[C@@H](O)Cc1ccccc1`, for which the composite z-score in assay [1] was -0.549; in assay [2], 0.0784; in [3], -0.0093; in assay [4] it was 1.23; in [5], 1.38; in assay [6], 0.947. Further, the figures for the composite z-score in assay [7], in [9] and in [10] were 1.11, 0.707 and 0.177, respectively. For the same molecule, the z-score in assay [8] was -1.09 (inactive).
For `CCCNC(=O)[C@@]1(c2ccc([N+](=O)[O-])cc2)CC(=O)N(C2CCCCC2)[C@@H]1c1ccc(CO)cc1I`, the composite z-score in [1] was determined as 0.368; in [2] it was 0.983; in assay [3], 0.091; in assay [4] it was 0.599; in assay [5], 0.96; in assay [6] it was 0.456. In addition, the composite z-score in assay [7] was 1.21; in [9] it was 0.29; in assay [10], -0.0994. In assay [8], the z-score was -0.546 (inactive).
Take `[N-]=[N+]=Nc1ccccc1C[C@@]1(C(=O)O)N=C(c2ccc(OCCCO)cc2)O[C@@H]1c1ccccc1`: the composite z-score is 0.0693 in [1]; -0.518 in [2]; 0.0248 in [3]; 0.303 in [4]; 1.35 in assay [5]; 1.75 in assay [6]. For the same molecule, the composite z-score in [7] was 1.24; in assay [9] it was 0.827; in [10] it was -0.0765. The z-score in assay [8] is 0.835 (inactive).
As to `C=C1C2CC3C(=C4C(CO[C@@H]4[C@H]4CCCN4S(=O)(=O)c4ccccc4[N+](=O)[O-])C4C(=O)N(C)C(=O)C34)CC2C(=O)N1C` (stereo not given in full), the composite z-score in [1] was -0.431; in assay [2], 0.315; in assay [3], -0.125; in assay [4] it was 0.36; in assay [5], 0.574; in assay [6], 1.12. Besides, the composite z-score was found to be 0.0641 in [7], 0.174 in assay [9] and 0.0024 in [10]. Moreover, the z-score in [8] is 0.581 (inactive).
As for `C=CCOC(=O)[C@@H]1[C@H]2C(=O)O[C@H](c3ccccc3)[C@H](c3ccccc3)N2[C@H](c2ccc(OCCOC(=O)[C@H]3C[C@H]4C(=O)N[C@@H](CCCCN(C)C)C(=O)N4[C@H]3c3cccc(OCCO)c3)cc2)[C@@]12C(=O)Nc1ccc(I)cc12`, the composite z-score in assay [1] was 0.0594; in assay [2], 1.24; in [3] it was -0.0308; in assay [4] it was 0.526; in assay [5] it was 0.59; in assay [6], 1.55. Moreover, the composite z-score turned out to be 1.32 in [7], 0.312 in assay [9] and 0.064 in [10]. In addition, the z-score in assay [8] is 0.842 (inactive).
`COCCCNC(=O)[C@]1(Cc2ccccc2N=[N+]=[N-])N=C(c2ccc(OCCCO)cc2)O[C@@H]1c1ccccc1N=[N+]=[N-]`: the composite z-score was 0.421 in [1]; -0.0585 in assay [2]; 0.0797 in assay [3]; 0.491 in assay [4]; 1.3 in assay [5]; 1.86 in assay [6]. The composite z-score in [7] was 1.15; in [9] it was 0.847; in [10], -0.0296. Also, the z-score in assay [8] was -1.93 (inactive).
With `C[C@H]1C2=C3C(CC[C@H]4C(OCc5ccc(F)cc5C(F)(F)F)OC[C@](C)([C@@H]34)N(C(=O)OC(C)(C)C)C2)C(CO)C1CO` (stereo not given in full), the composite z-score is 0.0721 in [1]; -0.249 in assay [2]; 0.0506 in assay [3]; -0.0807 in [4]; 1.57 in assay [5]; 1.76 in assay [6]. Further, the composite z-score in assay [7] amounted to 0.572; in assay [9] it was 1.72; in assay [10], 0.2. In addition, the z-score in [8] is 0.133 (inactive).
Regarding `CCOC(=O)C[C@H]1[C@H](OC(=O)Cc2ccc3c(c2)OCO3)[C@@H](NC(=O)C2CCCCC2)c2cc(OCCCO)ccc2N1C(=O)c1ccc2ccccc2n1`, the composite z-score in assay [1] is 0.695; in [2], 0.246; in assay [3], -0.003; in [4], 0.234; in [5], 0.904; in assay [6], 0.196. Also, the composite z-score is 0.519 in assay [7], 0.857 in [9] and -0.335 in [10]. In addition, the z-score in [8] is -2.88 (inactive).
Take `C[C@H]1ON(c2ccc(C(=O)OC(C)(C)C)cc2)[C@@H](c2ccc(O)cc2)[C@@H]1C(=O)N1C(=O)OC[C@@H]1c1ccccc1`: the composite z-score in assay [1] was -0.565; in assay [2] it was -0.156; in [3], -0.117; in assay [4], 0.686; in assay [5], 1.42; in assay [6], 0.464. Besides, the composite z-score in assay [7] was 1.15; in assay [9] it was 0.184; in assay [10] it was -0.0022. Moreover, the z-score in assay [8] is -0.308 (inactive).
